Compounds with a hit are over-represented: about 6.9% of the library has one in this group of screens.
VDR inhibitor: vitamin D3 receptor (human) inhibition | AID 504847 | P11473 | Potency, µM, for the others: max response, negative = inhibition, usual class: inhibitors | actives 0.93% (n = 400,000) | VDR-SRC2-3 peptide fluorescence polarization, 2 h; also: % is scaled to controls: 0 for no effect and ±100 for the full control effect
Target sequence (P11473 whole entry, looked up): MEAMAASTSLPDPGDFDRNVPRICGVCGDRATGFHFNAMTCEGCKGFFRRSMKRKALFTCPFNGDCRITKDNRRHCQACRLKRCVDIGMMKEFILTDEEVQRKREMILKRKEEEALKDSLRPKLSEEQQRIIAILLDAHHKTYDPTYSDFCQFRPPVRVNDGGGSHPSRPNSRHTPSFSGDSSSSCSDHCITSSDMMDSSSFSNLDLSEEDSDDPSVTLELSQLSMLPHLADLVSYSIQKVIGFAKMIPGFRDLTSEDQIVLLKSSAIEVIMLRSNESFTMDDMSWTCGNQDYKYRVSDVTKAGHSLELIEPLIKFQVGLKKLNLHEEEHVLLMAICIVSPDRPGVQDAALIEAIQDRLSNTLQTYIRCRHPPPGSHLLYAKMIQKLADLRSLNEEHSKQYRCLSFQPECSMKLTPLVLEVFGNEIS
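FP read-out; VDR + SRC2-3 coactivator peptide; 23 nl compound by pintool; 2 h RT incubation; reagents held at 4 deg C, protected from light.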
JMJD2A Tudor inh: inhibitors of human JMJD2A Tudor domain; Potency, µM (highest dose often 114 µM), inactives show at the highest dose activity change, negative = inhibition, usual class: inhibitors; actives 4.4% (n = 390,000); AID 504339; O75164; AlphaScreen JMJD2A-Tudor / H3K4me3 peptide binding; also: % is scaled to controls: 0 for no effect and ±100 for the full control effect; nearly all actives have a fitted effect of over 50% in size
BAZ2B block: BAZ2B (human) inhibition | AlphaScreen BAZ2B-H3K14Ac peptide displacement | Potency, µM (top dose mostly 114 µM), for the others: top-dose activity change, negative = inhibition, actives largely listed as inhibitors | actives 4.4% (n = 360,000); also: % is scaled to controls: 0 for no effect and ±100 for the full control effect; nearly all actives have a fitted effect of over 60% in size
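BAZ2B (50 nM) with biotin-H3(5-23)K14Ac peptide (50 nM) in PBS pH 7.4, 0.01% Tween-20, preformed 30 min, then compound 30 min at room temperature; top concentration 110uM. AlphaScreen streptavidin donor/nickel chelate acceptor beads (10 ug/mL final), 20 min dark, signal read.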
HP1b binding inh: inhibitors of HP1-beta chromodomain binding to methylated histone tails; AID 540317; AlphaScreen HP1-beta / biotin-H3K9me3 peptide binding; P83916; actives 0.56% (n = 390,000); Potency, µM (highest dose often 114 µM), inactives show top-dose activity change, negative = inhibition, hits mostly inhibitors; also: nearly all actives have a fitted effect of over 70% in size
Target sequence (P83916 whole entry, looked up): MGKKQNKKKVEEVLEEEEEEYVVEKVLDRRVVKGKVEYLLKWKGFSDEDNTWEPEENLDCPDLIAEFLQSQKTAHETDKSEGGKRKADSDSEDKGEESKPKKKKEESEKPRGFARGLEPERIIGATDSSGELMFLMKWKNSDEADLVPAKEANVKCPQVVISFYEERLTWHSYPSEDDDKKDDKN
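Compound inhibition of the preformed complex between 50 nM HP1-beta and 50 nM biotinylated H3K9me3 peptide was read by AlphaScreen. Buffer was PBS pH 7.4 with 0.01% Tween-20. Incubations ran 30 min at room temperature, with 10 ug/mL donor/acceptor beads.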
L3MBTL1 block: inhibitors of human L3MBTL1; Q9Y468; AlphaScreen L3MBTL1–H3K9me1 peptide binding; Potency, µM (titrated, usually from 57.1 µM), inactives show at the highest dose activity, negative = inhibition, most hits filed as inhibitors; actives 0.66% (n = 230,000); also: % is scaled to controls: 0 for no effect and ±100 for the full control effect; nearly all actives have a fitted effect of over 60% in size
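AlphaScreen assay: L3MBTL1 (50 nM final) was preincubated 30 min at room temperature with biotinylated H3(1-15)K9me1 peptide (75 nM final), then 30 min with library compounds; streptavidin donor and nickel chelate acceptor beads (10 ug/mL final) added, 30 min dark.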
PLK1 PBD inh: blocks phosphopeptide binding to human PLK1 polo-box domain | actives 2.8% (n = 360,000) | Potency, µM, for inactives: max response, negative = inhibition, most hits filed as inhibitors | Plk1 PBD binding of FITC phosphopeptide, fluorescence polarization; also: series mostly up to about 57 µM; % is scaled to controls: 0 for no effect and ±100 for the full control effect; nearly all actives have a fitted effect of over 65% in size
* marks the source's active call; other numbers are inactive results; [ ] = another dose, or the depositor's remark. Calls follow the shape of the dose curve; as a rule, active = well fitted curve in the direction sought with a large enough effect; inconclusive = small, poorly fitted or top-dose-only effect, or another doubt; inactive = no such curve, though single readings can be large; an effect the other way counts as inactive or inconclusive. Potency is read from the fitted curve at half-maximal effect.

Screening O=C(/C=C/c1ccccc1Cl)NC1CCS(=O)(=O)C1 (stereo not drawn) returned VDR inhibitor inconclusive, JMJD2A Tudor inh 5µM*, BAZ2B block 0%, HP1b binding inh -18%, L3MBTL1 block 1% and PLK1 PBD inh 3.8µM*.
COc1ccc(CCNC(=O)CSC(=O)c2ccccc2)cc1OC was read as VDR inhibitor inconclusive, JMJD2A Tudor inh -13%, BAZ2B block -15%, HP1b binding inh -22%, L3MBTL1 block 6% and PLK1 PBD inh 21µM*.
CCOc1cc(N2CCOCC2)c(OCC)cc1NC(=O)c1ccc2ccccc2n1 was read as VDR inhibitor -16%, JMJD2A Tudor inh 22µM*, BAZ2B block 16µM*, HP1b binding inh inconclusive, L3MBTL1 block -23% and PLK1 PBD inh -6%.
Screening Fc1ccc(-c2n[nH]c(=S)n2Cc2ccccc2)cc1 returned VDR inhibitor -16%, JMJD2A Tudor inh 18µM*, BAZ2B block -1%, HP1b binding inh 6% and PLK1 PBD inh -9%.
For CCCCCCCNC1=CC(=O)CC(c2ccco2)C1 (stereo not drawn) the results were VDR inhibitor -6%, JMJD2A Tudor inh 50µM*, BAZ2B block inconclusive, HP1b binding inh -19%, L3MBTL1 block inconclusive and PLK1 PBD inh -5%.
For Cc1ccc(C)c(N2CCN(C(=O)c3ccc(NC(=O)c4nsc5ccccc45)cc3)CC2)c1 the results were VDR inhibitor -6%, JMJD2A Tudor inh -16%, BAZ2B block -3% and HP1b binding inh 26%[57 µM].
`Cc1ccc(S(=O)(=O)/C=C/C#N)cc1` gave VDR inhibitor 11µM*.
For O=C(O)CCCn1c(O)c(C=C2N=c3ccccc3=N2)sc1=S the results were VDR inhibitor -7%, JMJD2A Tudor inh -34%, BAZ2B block inconclusive, HP1b binding inh 23% and PLK1 PBD inh -10%.
`O=[N+]([O-])c1ccc(COc2cccc(CNc3ccc(Br)cc3)c2)cc1` gave VDR inhibitor -5%, JMJD2A Tudor inh -29%, BAZ2B block -37%, HP1b binding inh -1%, L3MBTL1 block -12% and PLK1 PBD inh -4%.
Screening CCOCCCNC(=O)Cn1nc(CC)n2c(cc3c(OC)cccc32)c1=O returned VDR inhibitor 5%, JMJD2A Tudor inh 12%, BAZ2B block -1% and HP1b binding inh 13%.
`C#CCOc1c(/C=C\c2nc(O)c([N+](=O)[O-])c(=O)[nH]2)cc(Br)cc1OC` gave VDR inhibitor 22µM*, JMJD2A Tudor inh -20%, BAZ2B block -11%, HP1b binding inh 16%, L3MBTL1 block -1% and PLK1 PBD inh -11%.
`COc1ccc(/C=C2\SC(=S)N(CCCC(=O)Nc3ccccc3C(=O)O)C2=O)cc1OC` gave VDR inhibitor -5%, JMJD2A Tudor inh inconclusive, BAZ2B block -16%, HP1b binding inh -1% and PLK1 PBD inh -11%.
O=C(Nc1nnc(-c2ccc(Br)cc2)o1)c1ccco1 was read as VDR inhibitor -10%, JMJD2A Tudor inh inconclusive, BAZ2B block 79µM*, HP1b binding inh 44%, L3MBTL1 block 16% and PLK1 PBD inh -6%.
`CCOC(=O)C1CCN(C2=C(NS(=O)(=O)c3ccc(Cl)cc3)C(=O)c3ccccc3C2=O)CC1` gave VDR inhibitor -15%, JMJD2A Tudor inh 11µM*, BAZ2B block 8.9µM*, HP1b binding inh inconclusive, L3MBTL1 block inconclusive and PLK1 PBD inh -28%.
`Cc1cc(C)n2nc(CNC(=O)c3cccc(N(C)C)c3)nc2n1` gave VDR inhibitor 5%, JMJD2A Tudor inh 1%, BAZ2B block -16% and HP1b binding inh 23%.
`CC(Cc1c[nH]c2ccccc12)C(=O)NCc1ccco1` (stereo not drawn) gave VDR inhibitor -1%, JMJD2A Tudor inh inconclusive, BAZ2B block 50µM*, HP1b binding inh inconclusive and PLK1 PBD inh inconclusive.
Screening Cc1cccc(C)c1NC(=O)COC(=O)c1cc(=O)c2ccccc2o1 returned VDR inhibitor inconclusive, JMJD2A Tudor inh -13%[11.4 µM], BAZ2B block -23%, HP1b binding inh 19% and PLK1 PBD inh 21µM*.
For CN(Cc1nccn1C)C(=O)c1cc(COc2cccc(C(F)(F)F)c2)on1 the results were VDR inhibitor -8%, JMJD2A Tudor inh -15%, BAZ2B block -30%, HP1b binding inh 37% and PLK1 PBD inh -12%.
`Cc1cc(=O)[nH]c(SCC(=O)C23CC4CC(CC(C4)C2)C3)c1C#N` gave VDR inhibitor inconclusive, JMJD2A Tudor inh -16%, BAZ2B block 11%, HP1b binding inh 24%, L3MBTL1 block -9% and PLK1 PBD inh 24µM*.
O=C(NCCO)c1ccc(Oc2ccc(C(F)(F)F)cc2[N+](=O)[O-])cc1 was read as VDR inhibitor 11%, JMJD2A Tudor inh -3%, BAZ2B block -10%, HP1b binding inh 26%, L3MBTL1 block -5% and PLK1 PBD inh -2%.
CC(C)CC(NC(=O)C1CCCCC1)C(=O)Nc1cccc(C(F)(F)F)c1 (stereo not drawn) was read as VDR inhibitor -13%, JMJD2A Tudor inh -10%, BAZ2B block 3% and HP1b binding inh 15%.
Screening CC1(C)Cc2c(ccc3ccccc23)/C(=C/C(=O)N2CCCCC2)N1 returned VDR inhibitor 7%, JMJD2A Tudor inh -58%, BAZ2B block 50µM*, HP1b binding inh -12%, L3MBTL1 block -9% and PLK1 PBD inh -12%.
`CC12COC3(C(N)=O)CC1CCC32C` (stereo not drawn) gave VDR inhibitor 0%, JMJD2A Tudor inh -6%, BAZ2B block 0%, HP1b binding inh 36%, L3MBTL1 block inconclusive and PLK1 PBD inh -1%.
Screening O=C(CN1C(=O)CSc2ccccc21)Nc1ccc2c(c1)OCCO2 returned VDR inhibitor -10%, JMJD2A Tudor inh inconclusive, BAZ2B block inconclusive, HP1b binding inh -30% and PLK1 PBD inh 27µM*.
`COc1cccc(-n2c(Cn3nc(C(F)F)cc3C(F)F)n[nH]c2=S)c1` gave VDR inhibitor -7%, JMJD2A Tudor inh 45µM*, BAZ2B block 4%, HP1b binding inh 4%, L3MBTL1 block 2% and PLK1 PBD inh -14%.
For CN(C(=O)c1cc(COc2ccc(F)cc2Cl)on1)C1CCCc2ccccc21 (stereo not drawn) the results were VDR inhibitor -6%, JMJD2A Tudor inh 21%, BAZ2B block -6%, HP1b binding inh 90% and PLK1 PBD inh -4%.
Screening C=CCn1c(-c2sc3nc(C)cc(C)c3c2N)n[nH]c1=S returned VDR inhibitor 36%, JMJD2A Tudor inh 40µM*, BAZ2B block -17%, HP1b binding inh 52%, L3MBTL1 block -7% and PLK1 PBD inh -22%.
For c1ccc(-c2csc(NC3=NCCCCC3)n2)cc1 the results were VDR inhibitor -11%, JMJD2A Tudor inh -9%, BAZ2B block -38%, HP1b binding inh 25%, L3MBTL1 block 5% and PLK1 PBD inh -5%.
O=C(c1cccc(F)c1)N1CCN(C(=O)C2CC2)CC1 was read as VDR inhibitor 7%, JMJD2A Tudor inh -1%, BAZ2B block 4%, HP1b binding inh 59%, L3MBTL1 block -2% and PLK1 PBD inh -9%.
